Reference: PubChem BioAssay AID1009 (NMMLSC, 2008)
The campaign covered roughly 190,000 compounds. About 200 (0.11%) were called active. The sample holds actives, similar compounds and a random draw of the others, so the mix is not that of the screen. Unmarked numbers belong to inactive results. Rule as the data show it: active = inhibition above about 40%.

Biological target: Induced myeloid leukemia cell differentiation protein Mcl-1 (Homo sapiens) (UniProt Q07820)
Assay: inhibitors of Bim peptide binding to Mcl-1, primary screen, biochemical, bead-based flow cytometry, multiplex (AID 1009);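 also: 0% = no compound tracer wells and 100% = peptide blocker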
Conditions: Bim peptide-Mcl-1 binding, at 10 µM, hits give high values

Induced myeloid leukemia cell differentiation protein Mcl-1 (Homo sapiens), sequence (Q07820 whole entry, looked up): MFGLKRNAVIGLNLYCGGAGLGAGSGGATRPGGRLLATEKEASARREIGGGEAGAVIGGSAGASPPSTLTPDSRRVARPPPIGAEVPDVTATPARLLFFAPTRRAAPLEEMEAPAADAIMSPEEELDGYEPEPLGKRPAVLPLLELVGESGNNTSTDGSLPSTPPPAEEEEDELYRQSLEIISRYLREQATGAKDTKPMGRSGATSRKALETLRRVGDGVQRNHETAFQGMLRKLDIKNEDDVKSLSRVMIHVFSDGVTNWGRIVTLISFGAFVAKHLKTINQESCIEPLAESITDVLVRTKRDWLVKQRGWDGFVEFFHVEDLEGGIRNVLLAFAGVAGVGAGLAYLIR

| Structure (SMILES) | inhibition |
| --- | --- |
| Cc1ccc(C)c(Cn2cnc3c(oc4ccccc43)c2=O)c1 | -1% |
| Cc1ccc(-c2ccc(/C=N/NC(=O)CN3CCOCC3)o2)cc1[N+](=O)[O-] | -1% |
| COCC1CCCN(Cc2cn[nH]c2-c2cc3ccccc3o2)C1 (configuration not stated) | -3% |
| Cc1c(C(=O)NC(=S)NCc2cccnc2)oc2ccccc12 | 0% |
| CCOC(=O)Cc1ncccc1C(=O)Nc1ccc(OC(F)(F)F)cc1 | -7% |
| COCCNC(=O)COc1ccccc1C | 2% |
| COc1ccc(-c2nc(CN3CCN(c4ncccn4)CC3)c(C)o2)cc1C | -2% |
| CCCCN(CC)CCNC(=O)CCNC(=O)Cn1ccc2ccccc2c1=O | -4% |
| COc1ccc([N+](=O)[O-])cc1NC(=O)CC1SC(=Nc2cccc(C)c2C)N(/N=C(\C)c2ccc(C)cc2)C1=O (configuration not stated) | -1% |
| Cc1cc(NC(=O)CN2C(=O)NC(CCc3ccccc3)C2=O)no1 (configuration not stated) | -1% |
| O=C(c1ccc(OC2CCN(Cc3ccccn3)CC2)cc1)N1CCCCCC1 | -4% |
| NS(=O)(=O)c1ccc(NC(=O)COC(=O)c2ccco2)cc1 | 1% |
| O=C(O)c1cccc(NC(=S)N/N=C/c2c[nH]c3ccccc23)c1 | -3% |
| O=C(/C=C/c1ccc(Cl)cc1)N1CCN(c2ccccc2[N+](=O)[O-])CC1 | -1% |
| Cc1ccc(Cl)c(NC(=O)CN2CCN(C=O)CC2)c1 | 0% |
| Cc1cc(OCCN2CCCC2)cc(C(C)C)c1 | -3% |
| Cc1[nH]c2ccccc2c1/C=C(/C#N)C(=O)NC(C)C | 0% |
| CSc1ccc(CN2C(=O)NC3(CCCCCC3)C2=O)cc1 | 3% |
| Cc1[nH]c2ccccc2c1SCC(=O)Nc1nccs1 | -1% |
| Cc1c(CCOC(=O)c2cc([N+](=O)[O-])ccc2Cl)sc[n+]1CCCCS(=O)(=O)[O-] | -1% |
| O=C(Nc1nnc(-c2ccco2)o1)c1ccc(S(=O)(=O)N2CCOCC2)cc1 | 0% |
| Cc1ccc(S(=O)(=O)Cc2cc(-c3ccc(Cl)cc3)no2)cc1 | 0% |
| Cc1ccccc1NC(=O)Cn1c(=O)n(CC2CCCO2)c(=O)c2ccccc21 (configuration not stated) | -1% |
| Cc1ccc2[nH]cc(CCCN3C(=O)c4ccccc4C3=O)c2c1 | -3% |
| Cc1ccc(S(=O)(=O)N(C)CC(=O)N2CCc3ccccc32)cc1 | 41% (active) |

| Structure (SMILES) | inhibition |
| --- | --- |
| CCOC(=O)c1sc2nc(C)nc(Nc3ccc(OC)c(OC)c3)c2c1C | 3% |
| O=C1CCC/C(=N\NC(=O)NC2CCCCC2)C1 | 1% |
| Cc1cc(C)nc(Nc2ncn[nH]2)n1 | 1% |
| CCOC(=O)/C(C#N)=C/c1ccc(N2CCCCC2)cc1 | 0% |
| COc1cc(C(O)c2nc3ccccc3n2C)cc(OC)c1OC (configuration not stated) | 0% |
| COc1ccc(NC(=S)Nc2ccc(S(N)(=O)=O)cc2)c(C)c1 | -2% |
| O=C(NC(=S)NC1CCSC1=O)c1ccccc1F (configuration not stated) | 0% |
| CCC1(CC)NC(=O)N(Cc2nc3ccccc3s2)C1=O | -2% |
| O=S(=O)(c1ccc(F)cc1)N1CCN(C(=S)NCc2ccco2)CC1 | -6% |
| CC(C(=O)NCC1CCCCC1)N(C)Cc1cccc(Cl)c1 (configuration not stated) | -1% |
| C=CCC(CC=C)(C(N)=O)c1ccccc1 | 3% |
| N#C/C(C(=S)Nc1ccccc1)=C1/NN=C(N2CCOCC2)N1c1ccccc1 | 0% |
| CCCCC(CC)CNC(=O)C(=O)C1C(=O)Nc2ccccc21 (configuration not stated) | -2% |
| COc1ccnc(Oc2ccccc2)c1-c1ncn[nH]1 | -2% |
| O=C(CC1SC(=Nc2ccccc2)N(Cc2ccccn2)C1=O)Nc1cccc(Cl)c1 (configuration not stated) | 2% |
| CC(=O)NC(NC(=S)Nc1c(C)n(C)n(-c2ccccc2)c1=O)C(Cl)(Cl)Cl (configuration not stated) | 0% |
| CCN(CC)c1ccc(C(=O)N/N=C(\C)c2cccc(OC)c2)cc1 | 1% |
| Cc1nc2ccccc2c(C)c1C(=O)c1ccc(F)cc1 | 0% |
| O=C(NCCCN1CCOCC1)c1ccccc1NS(=O)(=O)c1ccc(F)cc1 | 3% |
| Cc1ccc(NN=Nc2nc3c([nH]2)c(=O)n(C)c(=O)n3C)cc1 | -7% |
| COc1cccc(NC(=S)C(C#N)=C2N(C)c3ccccc3N2C)c1 | -1% |
| CC1CCCC(NC(=O)c2cccc(N3CCCC3=O)c2)C1C (configuration not stated) | 1% |
| COCCNC(=O)CCCn1c(=O)c2ccccc2n(Cc2cccc([N+](=O)[O-])c2)c1=O | 0% |
| CN(C)C(=O)c1cccn(Cc2cccc(C(F)(F)F)c2)c1=O | 0% |
| COc1ccc2oc(=O)c(C(=O)N3CCCC3)cc2c1 | 3% |

| Structure (SMILES) | inhibition |
| --- | --- |
| O=C(Nc1ccc2oc(-c3ccccc3F)nc2c1)c1ccco1 | -3% |
| CCN(CC)C(=O)C(=O)c1cn(CC(=O)NCc2ccc3c(c2)OCO3)c2ccccc12 | 0% |
| Cc1ccc2nc(C)cc(N/N=C/c3ccc(F)cc3)c2c1 | 0% |
| CC(=O)Nc1ccc(S(=O)(=O)N(C)c2ccc(OCC(=O)OCC(=O)N3CCCCC3)cc2)cc1 | -2% |
| CC(=O)N1CCN(S(=O)(=O)c2ccc(C)c([N+](=O)[O-])c2)C1C(C)C (configuration not stated) | 0% |
| Cc1ccc(S(=O)(=O)N2CCN(C(=O)c3cccs3)CC2)cc1 | -5% |
| Cc1ccc(C(=O)O)cc1N1C(=O)CCCC1=O | 0% |
| Cc1nc(N2CCC(C)CC2)c2c(C)c(C(=O)Nc3cc(F)ccc3C)sc2n1 | -1% |
| COc1ccc(C(=O)C2CCCN(Cc3cccn3-c3ccccn3)C2)c(C)c1 (configuration not stated) | 0% |
| CCN(CC)S(=O)(=O)c1ccc(N2CCOCC2)c(NC(=O)C2COc3ccccc3O2)c1 (configuration not stated) | 2% |
| Cc1cc(NC(=O)CSCc2ccccc2C)no1 | 0% |
| CC(C)(C)NC(=O)c1ccc(Cn2cc(C(F)(F)F)ccc2=O)cc1 | -1% |
| COC(=O)c1cc(NC(=O)c2cccnc2)ccc1N1CCOCC1 | -2% |
| Cc1ccc(-c2ccc(/C=C(\C#N)C(N)=S)o2)c([N+](=O)[O-])c1 | 0% |
| N#Cc1ccc(-c2nc3cc(C#N)c(C#N)cc3nc2-c2ccccc2)cc1C#N | 1% |
| COCCn1c(=NC(=O)c2ccccc2[N+](=O)[O-])sc2cc(S(C)(=O)=O)ccc21 | -2% |
| COc1cc(NC(=S)N2CCCC(C)C2)c(OC)cc1Cl (configuration not stated) | -5% |
| O=C(NCCCN1CCOCC1)c1ccc(N2CCCC2)c([N+](=O)[O-])c1 | 0% |
| O=[N+]([O-])c1ccc(F)cc1Oc1nc(-c2cccnc2)nc2ccccc12 | 4% |
| Cc1ccc(Cl)cc1NC(=O)c1ccccn1 | -2% |
| Cn1c(-c2sccc2OCc2cccc(C(F)(F)F)c2)n[nH]c1=S | -4% |
| Cc1ccc2c(c1)C1CN(C)CCC1N2C(=S)Nc1ccc(OC(F)F)cc1 (configuration not stated) | -1% |
| O=C(/C=C/c1ccc([N+](=O)[O-])cc1)NCCSCc1ccco1 | -5% |
| Cc1ccc(S(=O)(=O)N(C)CC(=O)OCC(=O)N2CC(=O)Nc3ccccc32)cc1 | 1% |
| Cc1ccc2c(CC(=O)NCc3cccs3)coc2c1 | -3% |

| Structure (SMILES) | inhibition |
| --- | --- |
| CCCn1c(C(O)c2ccc(OCC)cc2)nc2ccccc21 (configuration not stated) | 0% |
| S=c1[nH]cc(-c2ccc(Cl)cc2)n1-c1ccccc1 | 3% |
| CCO[C@H]1OC(C(=O)N2CCCCCCC2)=C[C@@H](c2ccc(C(F)(F)F)cc2)[C@@H]1CCCO | -4% |
| CCOc1cc(CNCc2ccccn2)ccc1OCC(=O)NC(C)(C)C | -5% |
| NC(=O)c1ccc(N2CCOCC2)nc1 | 1% |
| Cn1cc(Cl)c(C(=O)NNC(=S)Nc2cccc(Cl)c2)n1 | -1% |
| O=C(COC(=O)Cn1cnc2ccccc2c1=O)NCC12CC3CC(CC(C3)C1)C2 | -4% |
| Cc1cc(C)c(C(N)=O)c(Cl)n1 | 0% |
| CC(CO)NCC12CC3CC(CC(C3)C1)C2 (configuration not stated) | 0% |
| Cc1nnsc1C(=O)N/N=C/c1cccc(C(F)(F)F)c1 | -2% |
| CC(C)C(=O)NCc1cc(-c2ccc(Cl)cc2)no1 | -2% |
| N#CCOc1ccc(C2=NO[C@@H]3[C@@H]4C[C@@H]([C@H]5C(=O)N(c6ccc7c(c6)OCO7)C(=O)[C@@H]45)[C@H]23)cc1 | -7% |
| Cc1cc(C)n2nc(SCC(=O)NC(=O)NCc3ccco3)nc2n1 | 0% |
| N#C/C(=C\c1ccc(-c2cccc([N+](=O)[O-])c2)o1)C(=O)NCCN1CCOCC1 | 0% |
| CCO[C@H]1OC(C(=O)N2CCOCC2)=C[C@@H](c2ccc3c(c2)OCO3)[C@@H]1CCCO | -2% |
| C#CCOCCOCCOCCNc1nc(N2CCN(C(=O)[C@H](CCC(=O)O)n3cc(C(N)CO)nn3)CC2)nc(N2CCN(C(=O)[C@H](Cc3ccc(O)cc3)n3cc(C(N)[C@H](C)CC)nn3)CC2)n1 (some centres not stated) | 0% |
| CCCCC1S/C(=N/N=C/c2cccs2)NC1=O (configuration not stated) | -1% |
| O=C(N/N=C/c1ccco1)c1ccc(NC(=O)C2CC2)cc1 | -2% |
| COc1cc(C2OC(c3cc(OC)c(OC)c(OC)c3)C(C)C2C)cc(OC)c1OC (configuration not stated) | 0% |
| CCCn1c(C(O)c2cc(OC)ccc2OC)nc2ccccc21 (configuration not stated) | 80% (active) |
| O=C(CCSc1ccccc1)N1CCN(c2ccccc2F)CC1 | -2% |
| c1ccc2sc(NN=C3CCCC3)nc2c1 | 0% |
